{
  "source": "the supplement of paper PMC9492666",
  "key": {"HCC1937": {"system": "HCC1937", "experiment": "relative cell viability, compound + erastin, vs DMSO (fraction of DMSO control); higher = less growth inhibition", "details": "72 h"}, "MDA-MB-231": {"system": "MDA-MB-231", "experiment": "relative cell viability, compound + erastin, vs DMSO (fraction of DMSO control); higher = less growth inhibition", "details": "72 h"}},
  "data": [
    {"smiles": "O=S(=O)(O)c1ccc2cc(N=Nc3cc(S(=O)(=O)O)c4cccnc4c3O)ccc2c1", "note": "+ CCOc1ccccc1-n1c(C(C)N2CCN(C(=O)COc3ccc(Cl)cc3)CC2)nc2ccccc2c1=O [erastin]", "values": [
      {"measurement": "relative cell viability", "setting": "HCC1937", "value": 0.741},
      {"measurement": "relative cell viability", "setting": "MDA-MB-231", "value": 0.595}
    ]},
    {"smiles": "COc1cc(O)c2c(c1)O[C@H](c1ccc(O)cc1)CC2=O", "note": "[Sakuranetin] + CCOc1ccccc1-n1c(C(C)N2CCN(C(=O)COc3ccc(Cl)cc3)CC2)nc2ccccc2c1=O [erastin]", "values": [
      {"measurement": "relative cell viability", "setting": "HCC1937", "value": 0.648},
      {"measurement": "relative cell viability", "setting": "MDA-MB-231", "value": 0.527}
    ]},
    {"smiles": "O=C(O)/C=C/c1ccc(O)c(O)c1", "note": "[Caffeic Acid] + CCOc1ccccc1-n1c(C(C)N2CCN(C(=O)COc3ccc(Cl)cc3)CC2)nc2ccccc2c1=O [erastin]", "values": [
      {"measurement": "relative cell viability", "setting": "HCC1937", "value": 0.777},
      {"measurement": "relative cell viability", "setting": "MDA-MB-231", "value": 0.979}
    ]},
    {"smiles": "O=C(NCCN1CCC2(CC1)C(=O)NCN2c1ccccc1)c1ccc2ccccc2c1", "note": "+ CCOc1ccccc1-n1c(C(C)N2CCN(C(=O)COc3ccc(Cl)cc3)CC2)nc2ccccc2c1=O [erastin]", "values": [
      {"measurement": "relative cell viability", "setting": "HCC1937", "value": 0.392},
      {"measurement": "relative cell viability", "setting": "MDA-MB-231", "value": 0.589}
    ]},
    {"smiles": "COc1cccc(CNc2ccc(S(=O)(=O)Nc3nc4ccccc4s3)cc2)c1O", "note": "+ CCOc1ccccc1-n1c(C(C)N2CCN(C(=O)COc3ccc(Cl)cc3)CC2)nc2ccccc2c1=O [erastin]", "values": [
      {"measurement": "relative cell viability", "setting": "HCC1937", "value": 0.639},
      {"measurement": "relative cell viability", "setting": "MDA-MB-231", "value": 0.68}
    ]},
    {"smiles": "CC(C)c1nc(N(C)S(C)(=O)=O)nc(-c2ccc(F)cc2)c1/C=C/[C@@H](O)C[C@@H](O)CC(=O)O", "note": "[Rosuvastatin] + CCOc1ccccc1-n1c(C(C)N2CCN(C(=O)COc3ccc(Cl)cc3)CC2)nc2ccccc2c1=O [erastin]", "values": [
      {"measurement": "relative cell viability", "setting": "HCC1937", "value": 0.656},
      {"measurement": "relative cell viability", "setting": "MDA-MB-231", "value": 0.781}
    ]},
    {"smiles": "O=C(Nc1ccccc1)c1cc([N+](=O)[O-])ccc1Cl", "note": "+ CCOc1ccccc1-n1c(C(C)N2CCN(C(=O)COc3ccc(Cl)cc3)CC2)nc2ccccc2c1=O [erastin]", "values": [
      {"measurement": "relative cell viability", "setting": "HCC1937", "value": 0.71},
      {"measurement": "relative cell viability", "setting": "MDA-MB-231", "value": 0.706}
    ]},
    {"smiles": "Cc1cnc(C(=O)NCCc2ccc(S(=O)(=O)NC(=O)NC3CCCCC3)cc2)cn1", "note": "[Glipizide] + CCOc1ccccc1-n1c(C(C)N2CCN(C(=O)COc3ccc(Cl)cc3)CC2)nc2ccccc2c1=O [erastin]", "values": [
      {"measurement": "relative cell viability", "setting": "HCC1937", "value": 0.732},
      {"measurement": "relative cell viability", "setting": "MDA-MB-231", "value": 0.843}
    ]},
    {"smiles": "C=C(C)[C@@H]1CC[C@]2(CO)CC[C@]3(C)[C@H](CC[C@@H]4[C@@]5(C)CC[C@H](O)C(C)(C)[C@@H]5CC[C@]43C)[C@@H]12", "note": "[Betulin] + CCOc1ccccc1-n1c(C(C)N2CCN(C(=O)COc3ccc(Cl)cc3)CC2)nc2ccccc2c1=O [erastin]", "values": [
      {"measurement": "relative cell viability", "setting": "HCC1937", "value": 0.524},
      {"measurement": "relative cell viability", "setting": "MDA-MB-231", "value": 0.32}
    ]},
    {"smiles": "CCOC(=O)c1c(NC(=O)CN2CCN(C(=O)c3ccco3)CC2)sc2c1CCC2", "note": "+ CCOc1ccccc1-n1c(C(C)N2CCN(C(=O)COc3ccc(Cl)cc3)CC2)nc2ccccc2c1=O [erastin]", "values": [
      {"measurement": "relative cell viability", "setting": "HCC1937", "value": 0.647},
      {"measurement": "relative cell viability", "setting": "MDA-MB-231", "value": 0.839}
    ]},
    {"smiles": "O=C(CN1CCN(C(=O)c2ccco2)CC1)Nc1cc(C(F)(F)F)ccc1Cl", "note": "+ CCOc1ccccc1-n1c(C(C)N2CCN(C(=O)COc3ccc(Cl)cc3)CC2)nc2ccccc2c1=O [erastin]", "values": [
      {"measurement": "relative cell viability", "setting": "HCC1937", "value": 0.638},
      {"measurement": "relative cell viability", "setting": "MDA-MB-231", "value": 0.463}
    ]},
    {"smiles": "O=C(Nc1ccc(C(O)(C(F)(F)F)C(F)(F)F)cc1)c1ccc(C(F)(F)F)cc1", "note": "+ CCOc1ccccc1-n1c(C(C)N2CCN(C(=O)COc3ccc(Cl)cc3)CC2)nc2ccccc2c1=O [erastin]", "values": [
      {"measurement": "relative cell viability", "setting": "HCC1937", "value": 0.366},
      {"measurement": "relative cell viability", "setting": "MDA-MB-231", "value": 0.693}
    ]},
    {"smiles": "CCc1c(-c2ccccc2)c(-c2ccccc2)nn1-c1ccccc1-c1cccc(OCC(=O)O)c1", "note": "+ CCOc1ccccc1-n1c(C(C)N2CCN(C(=O)COc3ccc(Cl)cc3)CC2)nc2ccccc2c1=O [erastin]", "values": [
      {"measurement": "relative cell viability", "setting": "HCC1937", "value": 0.84},
      {"measurement": "relative cell viability", "setting": "MDA-MB-231", "value": 0.861}
    ]},
    {"smiles": "O=c1oc2ccccc2cc1O", "note": "[3-Hydroxycoumarin] + CCOc1ccccc1-n1c(C(C)N2CCN(C(=O)COc3ccc(Cl)cc3)CC2)nc2ccccc2c1=O [erastin]", "values": [
      {"measurement": "relative cell viability", "setting": "HCC1937", "value": 0.61},
      {"measurement": "relative cell viability", "setting": "MDA-MB-231", "value": 0.741}
    ]},
    {"smiles": "O=C(OC(C(F)(F)F)C(F)(F)F)N1CCC(C(O)(c2ccc3c(c2)OCO3)c2ccc3c(c2)OCO3)CC1", "note": "+ CCOc1ccccc1-n1c(C(C)N2CCN(C(=O)COc3ccc(Cl)cc3)CC2)nc2ccccc2c1=O [erastin]", "values": [
      {"measurement": "relative cell viability", "setting": "HCC1937", "value": 0.53},
      {"measurement": "relative cell viability", "setting": "MDA-MB-231", "value": 0.546}
    ]},
    {"smiles": "CC(C)(Oc1ccc(C(=O)c2ccc(Cl)cc2)cc1)C(=O)O", "note": "[Choline Fenofibrate] + CCOc1ccccc1-n1c(C(C)N2CCN(C(=O)COc3ccc(Cl)cc3)CC2)nc2ccccc2c1=O [erastin]", "values": [
      {"measurement": "relative cell viability", "setting": "HCC1937", "value": 0.848},
      {"measurement": "relative cell viability", "setting": "MDA-MB-231", "value": 0.662}
    ]},
    {"smiles": "C[C@H](CCC(=O)O)[C@H]1CC[C@H]2[C@@H]3C[C@H](O)[C@@H]4C[C@H](O)CC[C@]4(C)[C@H]3CC[C@]12C", "note": "[Hyodeoxycholic acid] + CCOc1ccccc1-n1c(C(C)N2CCN(C(=O)COc3ccc(Cl)cc3)CC2)nc2ccccc2c1=O [erastin]", "values": [
      {"measurement": "relative cell viability", "setting": "HCC1937", "value": 0.767},
      {"measurement": "relative cell viability", "setting": "MDA-MB-231", "value": 0.881}
    ]}
  ]
}
